From PubChem BioAssay (Tox21)
Several values for one entry are separate records, joined by “and”; a condition that tells them apart may be missing. Identical values can stand only once. Records with an inconclusive call do not appear. Where a structure was tested more than once in an assay, its records may differ in their call. Activity calls are given as the source filed them. Unless noted, the call rests on the fitted dose curve; in most records, active means well fitted curve in the direction sought with a large enough effect in the repeat runs; inconclusive means weak or mixed curves; inactive means no such curve, though single readings can be large; an effect the other way counts as inactive or inconclusive.

How the values were obtained:
[1] = A CellTox Green Cytotoxicity Assay to monitor cytotoxicity in HepG2 cells - 0 hour (AID 1224882); further: nearly all actives have a fitted effect of over 35% in size
Summary of the method: (§1)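 HepG2, 600 cells/well premixed w/ CellTox Green; 5 h settle, 37 C/5% CO2; pintool cpd add (DMSO); 37 C, 40 h; fluorescence read at 0, 8, 16, 24, 32, 40 h.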

[2] = A CellTox Green Cytotoxicity Assay to monitor cytotoxicity in HepG2 cells - 32 hour (AID 1224883); further: nearly all actives have a fitted effect of over 50% in size; further: potency means the concentration at half of the fitted maximal effect
Summary of the method: as §1

[3] = A CellTox Green Cytotoxicity Assay to monitor cytotoxicity in HEK293 cells - 8 hour (AID 1224884); further: nearly all actives have a fitted effect of over 35% in size; further: potency means the concentration at half of the fitted maximal effect
Summary of the method: (§2)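 Read-out: fluorescence of a cell-impermeant cyanine dye staining DNA of dead cells, proportional to cytotoxicity. HEK293, 600 cells/well with reagent, compound (23 nL DMSO) added after 5 h; reads at 0, 8, 16, 24, 32, 40 h.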

[4] = qHTS RealTime-Glo MT Cell Viability Assay in HEK293 cells - 24 hour (AID 1224886); further: nearly all actives have a fitted effect of over 50% in size; further: potency means the concentration at half of the fitted maximal effect; on activity change, negative = cytotoxicity: top concentration of the series differs between compounds
Summary of the method: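 Tox21 10K qHTS, HEK293, 600 cells/well, RealTime-Glo reagent co-dispensed with cells; 5 h preincubation, compound by pintool, 37 C, luminescence at 0–40 h.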

[5] = qHTS RealTime-Glo MT Cell Viability Assay in HEK293 cells - 8 hour (AID 1224887); further: nearly all actives have a fitted effect of over 50% in size; further: potency means the concentration at half of the fitted maximal effect; on activity change, negative = cytotoxicity: top concentration of the series differs between compounds
Summary of the method: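 Luminescence readout at each listed time point; HEK293, 600 cells/well, RealTime-Glo MT reagent added with cells; compounds pinned (23 nL in DMSO) after 5 h at 37 C; continuous culture at 37 C.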

[6] = A CellTox Green Cytotoxicity Assay to monitor cytotoxicity in HEK293 cells - 16 hour (AID 1224888); further: nearly all actives have a fitted effect of over 35% in size; further: potency means the concentration at half of the fitted maximal effect
Summary of the method: as §2

[7] = qHTS RealTime-Glo MT Cell Viability Assay in HepG2 cells - 0 hour (AID 1224889); further: nearly all actives have a fitted effect of over 50% in size
Summary of the method: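 Cells + NanoLuc/prosubstrate dispensed (600 cells/well) → 5 h at 37 C/5% CO2 → compounds in DMSO transferred → 40 h incubation at 37 C, luminescence read at 0, 8, 16, 24, 32, 40 h.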

[8] = qHTS assay to identify small molecule antagonists of the estrogen receptor alpha (ER-alpha) signaling pathway using the BG1 cell line in the presence of 0.1 nM 17-beta-estradiol - cell viability counter screen (AID 1259241); further: nearly all actives have a fitted effect of over 40% in size; further: potency means the concentration at half of the fitted maximal effect
Summary of the method: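 Estradiol-stimulated (0.1 nM) VM7Luc4E2 cells exposed to compounds 22 hr; viability measured by fluorescence of cleaved CellTiter-Fluor substrate after 30 min.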

[9] = biological target: Estrogen receptor (Homo sapiens) (UniProt P03372); assay: qHTS assay to identify small molecule antagonists of the estrogen receptor alpha (ER-alpha) signaling pathway using the BG1 cell line in the presence of 0.1 nM 17-beta-estradiol (AID 1259244); further: nearly all actives have a fitted effect of over 50% in size; further: potency means the concentration at half of the fitted maximal effect
Sequence of Estrogen receptor (Homo sapiens) (P03372 whole entry, looked up): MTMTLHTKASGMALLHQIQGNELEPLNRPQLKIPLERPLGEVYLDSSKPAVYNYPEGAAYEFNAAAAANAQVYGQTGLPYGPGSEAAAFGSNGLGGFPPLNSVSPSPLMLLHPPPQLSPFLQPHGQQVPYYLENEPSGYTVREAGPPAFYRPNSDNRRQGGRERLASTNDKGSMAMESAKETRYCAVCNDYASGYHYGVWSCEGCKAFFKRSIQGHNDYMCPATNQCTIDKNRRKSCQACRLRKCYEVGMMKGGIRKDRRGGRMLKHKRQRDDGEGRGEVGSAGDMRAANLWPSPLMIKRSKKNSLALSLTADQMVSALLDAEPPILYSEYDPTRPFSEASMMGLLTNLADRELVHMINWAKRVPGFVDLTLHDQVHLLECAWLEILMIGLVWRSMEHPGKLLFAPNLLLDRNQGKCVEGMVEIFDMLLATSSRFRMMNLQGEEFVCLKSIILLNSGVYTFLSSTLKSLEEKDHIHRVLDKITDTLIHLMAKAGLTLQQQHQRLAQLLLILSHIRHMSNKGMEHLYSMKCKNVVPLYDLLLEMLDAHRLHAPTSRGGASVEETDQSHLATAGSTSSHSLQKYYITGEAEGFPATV
Summary of the method: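 Luminescence after ONE-Glo (30 min, room temperature) measured ERE-luciferase activity in VM7Luc4E2 cells treated 22 h with compound and 0.1 nM final 17beta-estradiol as stimulator.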

[10] = qHTS assay to identify small molecule HDAC inhibitors (AID 1259364);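 further: wild-type HCT-116 cells with endogenous class I/II HDAC activity; top concentration of the series differs between compounds; nearly all actives have a fitted effect of over 45% in size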
Summary of the method: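 HCT-116 (wild type), 1,500 cells/well, overnight; compound 2 hr 37C 5% CO2; HDAC-Glo I/II reagent 30 min RT; luminescence readout.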

[11] = qHTS assay to identify small molecule agonists of the sonic hedgehog signaling (Shh) pathway - cell viability counter screen (AID 1259366); further: nearly all actives have a fitted effect of over 50% in size; further: potency means the concentration at half of the fitted maximal effect
Summary of the method: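 Same-well cytotoxicity read. Gli1-Luc reporter 3T3 cells; compounds 24hr, 37C/5% CO2; CellTiter-Fluor fluorescence.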

[12] = qHTS assay to identify small molecule agonists of the sonic hedgehog signaling (Shh) pathway (AID 1259368; calls by dose curve;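 further: NIH/3T3-derived 3T3Gli1-Luc cells carrying a stable Gli1-driven firefly luciferase reporter; series mostly up to about 92 µM; nearly all actives have a fitted effect of over 15% in size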)
Summary of the method: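 Read-out: firefly luciferase luminescence from a Gli1 response element reporter stably integrated in NIH/3T3-derived 3T3Gli1-Luc cells, measured 30 min at room temperature after reagent addition. Compound exposure lasted 24 hr at 37 C, 5% CO2.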

[13] = A CellTox Green Cytotoxicity Assay to monitor cytotoxicity in HepG2 cells - 8 hour (AID 1224890); further: nearly all actives have a fitted effect of over 45% in size
Summary of the method: as §1

[14] = qHTS assay to identify small molecule phospholipidosis (PLD) inducers (AID 1259344; active means well fitted curve in the direction sought with a large enough effect; an effect the other way counts as inactive or inconclusive; further: potency means the concentration at half of the fitted maximal effect)
Summary of the method: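 Phospholipid accumulation was scored by imaging: fixed, Hoechst-counterstained HepG2 cells stained with LipidTOX Red after 24 h compound exposure at 37 C. Read-outs were pit count and pit intensity per well or per cell, with amiodarone and DMSO controls.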

[15] = qHTS assay to identify small molecule HDAC inhibitors - cell viability counter screen (AID 1259365)
Summary of the method: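 After overnight seeding at 1,500 cells per well, wild-type HCT-116 cultures took up compounds in DMSO for 2hr at 37 C. Viable cell content came from luminescence with CellTiter-Glo.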

[16] = qHTS assay to identify small molecule antagonists of the sonic hedgehog signaling (Shh) pathway - cell viability counter screen (AID 1259367); further: nearly all actives have a fitted effect of over 55% in size; further: potency means the concentration at half of the fitted maximal effect
Summary of the method: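 Viability was read by CellTiter-Fluor fluorescence in the same wells, reagent added 23 hr into compound treatment and incubated 1 hr at 37C. The 3T3 Gli1-Luc reporter cells (2,000/well) received conditioned medium after compound and ran 24 hr.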

[17] = qHTS assay to identify small molecule antagonists of the sonic hedgehog signaling (Shh) pathway (AID 1259369; calls by dose curve; further: nearly all actives have a fitted effect of over 45% in size; further: potency means the concentration at half of the fitted maximal effect)
Summary of the method: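 Luminescence readout: firefly Luc under Gli1 response element in 3T3Gli1-Luc cells (NIH/3T3 clone). Antagonist mode, stimulation by conditioned medium; compound exposure 24hr at 37 C, 5% CO2.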

[18] = qHTS assay to identify small molecule antagonists of the androgen receptor (AR) signaling pathway using the MDA cell line in the presence of 0.5 nM R1881 - cell viability counter screen (AID 1259242); further: nearly all actives have a fitted effect of over 45% in size; further: potency means the concentration at half of the fitted maximal effect
Summary of the method: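 Live-cell protease fluorescence, CellTiter-Fluor, 30 min at 37C. Cells: MDA-kb2, 3,000/well, preincubated 5 hr. Compounds plus 0.5 nM R1881 final, 16 hr, 37C, 0% CO2.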

[19] = biological target: Androgen receptor (Homo sapiens) (UniProt P10275); assay: qHTS assay to identify small molecule antagonists of the androgen receptor (AR) signaling pathway using the MDA cell line in the presence of 0.5 nM R1881 (AID 1259243); further: nearly all actives have a fitted effect of over 50% in size; further: potency means the concentration at half of the fitted maximal effect
Sequence of Androgen receptor (Homo sapiens) (P10275 whole entry, looked up): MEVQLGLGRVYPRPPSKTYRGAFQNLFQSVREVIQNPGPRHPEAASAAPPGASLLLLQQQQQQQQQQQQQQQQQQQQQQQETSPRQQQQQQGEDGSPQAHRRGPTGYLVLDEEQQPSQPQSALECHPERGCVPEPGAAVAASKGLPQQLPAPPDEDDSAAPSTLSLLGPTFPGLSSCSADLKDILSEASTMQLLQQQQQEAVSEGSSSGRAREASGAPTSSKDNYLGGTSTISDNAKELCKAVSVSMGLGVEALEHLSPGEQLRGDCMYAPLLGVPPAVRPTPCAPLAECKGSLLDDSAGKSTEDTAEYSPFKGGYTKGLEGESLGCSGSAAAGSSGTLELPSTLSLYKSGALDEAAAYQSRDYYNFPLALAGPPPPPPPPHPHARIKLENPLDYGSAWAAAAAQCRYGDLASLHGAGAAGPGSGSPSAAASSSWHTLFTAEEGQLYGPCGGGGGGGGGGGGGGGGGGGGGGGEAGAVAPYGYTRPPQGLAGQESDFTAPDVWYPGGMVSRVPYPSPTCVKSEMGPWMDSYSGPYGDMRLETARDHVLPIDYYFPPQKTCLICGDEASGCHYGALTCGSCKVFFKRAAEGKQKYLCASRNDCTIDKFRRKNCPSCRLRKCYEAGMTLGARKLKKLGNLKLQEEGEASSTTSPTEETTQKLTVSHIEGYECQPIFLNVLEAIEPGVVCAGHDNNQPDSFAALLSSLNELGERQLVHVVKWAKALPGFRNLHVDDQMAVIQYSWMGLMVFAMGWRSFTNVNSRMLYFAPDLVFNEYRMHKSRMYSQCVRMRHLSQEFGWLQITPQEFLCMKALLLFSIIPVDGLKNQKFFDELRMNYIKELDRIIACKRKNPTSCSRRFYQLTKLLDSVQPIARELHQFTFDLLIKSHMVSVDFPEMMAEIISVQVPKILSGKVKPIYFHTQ
Summary of the method: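 MDA-kb2, MMTV-luc (AR/GR elements); 3,000 cells/well; cpd + 0.5 nM R1881 final; 16 hr 37C, 0% CO2; ONE-Glo 30 min RT; luminescence.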
On the % scale 0 is the no-effect control and ±100 the full control effect.

CCCCCCCCCCCCCCCCCC[N+](C)(C)C
active: Potency [2] 49.1 µM | Potency [3] 39 µM | Potency [4] 19.6 µM | Potency [5] 49.1 µM | Potency [6] 49.1 µM | Potency [9] 54.6 µM | Potency [11] 68.8 µM
inactive: Potency [1] | Potency [7] | Potency [8] | Potency [10] | Potency [12]

Oc1ccc(Cl)cc1Sc1cc(Cl)ccc1O
30.6 µM (active) and inactive: Potency [11] | Potency [16]
inactive: Potency [1] | Potency [3] | Potency [7] | Potency [13] | Potency [8] | Potency [14] | Potency [10] | Potency [15] | Potency [12]
active: Potency [2] 48.9 µM and 26.8 µM | Potency [4] 19.5 µM and 23.9 µM | Potency [5] 24.5 µM | Potency [9] 30.6 µM and 29.8 µM | Potency [17] 26.6 µM

Cc1oc(-c2ccccc2)nc1CCC(=O)c1ccc(CC2SC(=O)NC2=O)cc1 (stereo not drawn)
inactive: Potency [1] | Potency [2] | Potency [3] | Potency [4] | Potency [5] | Potency [7] | Potency [13] | Potency [8] | Potency [18] | Potency [10] | Potency [12] | Potency [17]

Oc1cccc(-c2c3nc(c(-c4cccc(O)c4)c4ccc([nH]4)c(-c4cccc(O)c4)c4nc(c(-c5cccc(O)c5)c5ccc2[nH]5)CC4)C=C3)c1
active: Potency [4] 23.9 µM | Potency [5] 23.9 µM | Potency [8] 3.35 µM | Potency [18] 7.5 µM | Potency [11] 13.3 µM | Potency [16] 13.3 µM | Potency [17] 16.8 µM
inactive: Potency [1] | Potency [2] | Potency [3] | Potency [6] | Potency [7] | Potency [13] | Potency [14] | Potency [12]

C=C(C)C(=O)OCC[N+](C)(C)C
inactive: Potency [1] | Potency [2] | Potency [3] | Potency [4] | Potency [5] | Potency [6] | Potency [7] | Potency [13] | Potency [8] | Potency [18] | Potency [10] | Potency [15] | Potency [11] | Potency [12] | Potency [17]
active: Potency [19] 30.5 µM

Clc1ccc2nsnc2c1NC1=NCCN1
inactive: Potency [1] | Potency [2] | Potency [3] | Potency [4] | Potency [5] | Potency [6] | Potency [7] | Potency [13] | Potency [8] | Potency [18] | Potency [19] | Potency [9] | Potency [14] | Potency [10] | Potency [15] | Potency [11] | Potency [16] | Potency [12] | Potency [17]

CCN1/C(=C/C=C/c2sc3ccccc3[n+]2CC)Sc2ccccc21
active: Potency [2] 1.17 µM | Potency [4] 1.17 µM | Potency [8] 2.31 µM | Potency [18] 0.82 µM | Potency [9] 0.58 µM | Potency [14] 22.4 µM | Potency [11] 4.61 µM | Potency [16] 5.17 µM
inactive: cytotoxicity [1] -4.71% [at 15.8 µM] | cytotoxicity increase [3] -9.76% [at 15.8 µM] | activity change, negative = cytotoxicity [5] -21.6% [at 15.8 µM] | activity change [6] -3.87% [at 15.8 µM, stronger effect = higher value] | activity change, negative = cytotoxicity [7] -13.2% [at 15.8 µM] | cytotoxicity increase [13] -7.07% [at 15.8 µM] | activity change, negative = inhibition [10] -19.9% [at 19 µM] | activity change, negative = cytotoxicity [15] -13.9% [at 19 µM] | activity change [12] -1.72% [at 18.9 µM, stronger effect = higher value] | activity change, negative = inhibition [17] -19% [at 19 µM]
